Hits are enriched below; roughly 19% of the tested compounds scored in any of these assays.
IL1B secr inh = qHTS for Inhibitors of Inflammasome Signaling: IL-1-beta AlphaLISA Primary Screen; THP-1 LPS/ATP IL-1B secretion, AlphaLISA, 16 h; hits give low values; activity change, % at 57.5 µM; actives 4.7% (n = 360,000); AID 743279, 2014; in the data active = activity change below about -50%; inconclusive = mostly about -30% to -49%; also: % is scaled to controls: 0 for no effect and ±100 for the full control effect
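Secreted IL-1B measured by AlphaLISA bead assay after 16 h compound exposure of THP-1 cells; compounds (final up to 57.5 uM) added 1 h before LPS (250 ng/mL) and ATP (1.25 mM) stimulation; lower signal means less secretion.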
TDP1 cell noCPT = qHTS for Inhibitors of human tyrosyl-DNA phosphodiesterase 1 (TDP1): qHTS in cells in absence of CPT | actives 15% (n = 420,000) | DT40 Tdp1-/- hTDP1 cells, no CPT, ATP luminescence, 48 h | Potency, µM (top dose mostly 46.2 µM), for inactives: at the highest dose activity change, negative = growth inhibition, usual class: inhibitors; also: potency is read from the fitted curve at half-maximal effect; % is scaled to controls: 0 for no effect and ±100 for the full control effect; nearly all actives have a fitted effect of over 55% in size
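A cellular qHTS used chicken DT40 cells lacking endogenous Tdp1 but carrying stably transfected human TDP1. Compounds were applied without camptothecin, and cell growth kinetics were judged by ATP-dependent luminescence after ≥48 hr.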
Chronic BCR inh = qHTS Assay to Find Inhibitors of Chronic Active B-Cell Receptor Signaling. ABC-DLBCL IkBa-CBG/CBR reporter, luminescence ratio, 4 h. Potency, µM (top dose mostly 46.1 µM), inactives show at the highest dose activity change, negative = inhibition, hits mostly inhibitors. actives 0.05% (n = 340,000); active = well fitted inhibition curve with a large enough effect in the signal ratio, with a control signal flat, not every such curve was filed as active; inconclusive = small, poorly fitted or top-dose-only effect, or effect the other way, or a change in a side signal; the % refers to the signal ratio;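 also: potency is read from the fitted curve at half-maximal effect; plate controls were basal doxycycline-induced cells for no effect and cells given 10 µM MG132 for full effect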
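TMD8 ABC-DLBCL cells carrying doxycycline-inducible green luciferase fused to IkappaBalpha plus unfused red luciferase were exposed to compounds (up to 46 uM) for 4 hrs at 37C. Activity came from the overlap-corrected green/red luminescence ratio.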
TDP1 cell CPT = qHTS for Inhibitors of human tyrosyl-DNA phosphodiesterase 1 (TDP1): qHTS in cells in presence of CPT | chicken DT40 Tdp1-/-;hTDP1 cells + 20 nM CPT, ATP luminescence, 48 h | Potency, µM (series often up to 46.2 µM), inactives show at the highest dose activity change, negative = growth inhibition, hits mostly inhibitors | actives 12% (n = 420,000) | AID 686979, 2013; also: potency is read from the fitted curve at half-maximal effect; % is scaled to controls: 0 for no effect and ±100 for the full control effect; nearly all actives have a fitted effect of over 55% in size
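Cell growth measured by CellTiter-Glo luminescence after a minimum 48 h, 37 C compound exposure with 20 nM CPT in Tdp1-knockout DT40 cells stably expressing hTDP1, seeded 400/well; qHTS titration format.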
SW480 rerep = A quantitative high throughput screen for small molecules that induce DNA re-replication in SW480 colon adenocarcinoma cells. SW480 DNA re-replication, Hoechst DNA content imaging, 48 h. Potency, µM (doses to about 46.1 µM), for the others: top-dose re-replication activation, actives largely listed as activators. actives 1.8% (n = 340,000); also: potency is read from the fitted curve at half-maximal effect; % of control where 0% means no effect; nearly all actives have a fitted effect of over 55% in size
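Image-based DNA-content assay: after two days of treatment, nuclei were labelled with the DNA dye Hoechst and imaged, and hits were compounds raising the count of nuclei showing high fluorescence intensity.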
MCF10A rereplic = A quantitative high throughput screen for small molecules that induce DNA re-replication in MCF 10a normal breast cells. MCF 10A DNA re-replication, Hoechst nuclear intensity, 48 h. Potency, µM (highest dose often 46.1 µM), for inactives: at the top dose activity, positive = re-replication, hits mostly activators. actives 2.9% (n = 350,000); also: potency is read from the fitted curve at half-maximal effect; % of control where 0% means no effect; nearly all actives have a fitted effect of over 50% in size
Active calls of the source: *; u = inconclusive; x = no result shown; [ ] = another dose, or the depositor's remark. Unless noted, calls follow the shape of the dose curve; as a rule, active = well fitted curve in the direction sought with a large enough effect; inconclusive = small, poorly fitted or top-dose-only effect, or another doubt; inactive = no such curve, though single readings can be large; an effect the other way counts as inactive or inconclusive.

SMILES	IL1B secr inh	TDP1 cell noCPT	Chronic BCR inh	TDP1 cell CPT	SW480 rerep	MCF10A rereplic
COc1c(-c2coc3cc4c(cc3c2=O)CC(O)C(C)(C)O4)ccc2c1C=CC(C)(C)O2 (configuration not stated)	x	0.0206µM*	x	0.0461µM*	x	x
Cc1nc(N/N=C/c2cccc([N+](=O)[O-])c2)cc(N2CCCCC2)n1	26.4	13µM*	x	u	x	x
COc1cc(CN2CCC(C(=O)NC(c3ccccc3)c3ccsc3)CC2)cc(OC)c1 (configuration not stated)	-23.8	20.6µM*	x	16.4µM*	x	x
CCOC(=O)c1c(NC(=O)c2nc(SC(C)C)ncc2Cl)sc2c1CCCC2	x	-11.0%	x	5.2%	x	x
CCc1ccc(OCC(=O)O/N=C(\N)c2ccccn2)cc1	0.0	-13.1%	u	-14.4%	-1.5%	-0.3%
COc1ccc(N2CCN(C(=O)c3c(-c4c(F)cccc4Cl)noc3C)CC2)cc1	0.0	-18.4%	-0.3%	-17.7%	11.2%	-0.9%
CCCCNC(=O)N1CCc2ccccc2C1	22.5	-27.9%	2.3%	-22.7%	23.1µM*	2.1%
O=S(=O)(NCc1ccccc1)c1ccc(Cl)cc1	-3.5	-7.3%	-3.6%	-6.5%	-0.8%	5.4%
COc1ccc(Oc2ncc3nc(-c4ccc(OC)cc4)c(=O)n(C4CC4)c3n2)cc1	x	-1.4%	x	6.9%	x	x
Cc1cc(C)cc(N(CC(=O)NC(C)(C)C)C(=O)CNC(=O)c2cccs2)c1	-18.1	-1.5%	u	25.6%	-0.2%	-0.1%
CC1(Cc2ccccc2Cl)C(=O)Nc2c(Cl)ccc(Cl)c21 (configuration not stated)	36.9	u	x	u	x	x
CC(C)n1c(-c2ccc(C(C)(C)C)cc2)n[nH]c1=S	-16.9	u	-3.0%	11.2µM*	3.8%	-3.7%
COc1cccc(-c2cnc3c(NC=O)cc(-c4ccc(N(C)C)cc4)cn23)c1	19.5	8.2µM*	x	14.6µM*	x	x
O=C(O)c1cccc(-n2c(/C=C/c3ccc([N+](=O)[O-])cc3)nc3ccccc3c2=O)c1	-6.0	-19.5%	-2.9%	u	u	u
CCCCC[n+]1ccn(C2=C([O-])c3ccccc3C(=O)/C2=N\S(=O)(=O)c2ccccc2)c1	20.4	18.4µM*	u	14.6µM*	11.2µM*	18.7%
Cc1ccc(CN(Cc2ccc(C)o2)C(=S)NCC(=O)O)cc1	-0.3	-4.6%	1.3%	-7.5%	-5.9%	-5.5%
CN(C)c1ccc(/C=C2/CCc3ccccc32)cc1	x	10µM*	x	14.1µM*	x	x
CN1CCN(C(=O)Nc2ccc([N+](=O)[O-])cc2)CC1	33.1	21.8%	-14.7%	-9.2%	-5.9%	2.0%
CS(=O)(=O)c1ccc2nc(NC(=O)c3cc4ccccc4o3)sc2c1	1.1	u	0.7%	u	-1.2%	u
Cc1cccc(NC(=O)CCCCCN2C(=O)[C@@H]3Cc4ccccc4CN3C2=O)c1	5.9	u	u	-27.8%	0.9%	-6.4%
COc1ccc(OC)c2c1sc(=NC(=O)C1CCCCC1)n2C	35.1	-23.4%	3.3%	-0.8%	-1.5%	-4.6%
O=C(COC(=O)/C=C/c1ccc([N+](=O)[O-])cc1)Nc1ccc2[nH]c(=O)[nH]c2c1	3.6	19.5%	0.3%	-14.9%	-10.8%	-2.4%
CCOc1ccc(/C=C/[N+](=O)[O-])c2ccccc12	-101.2*	2.91µM*	u	2.91µM*	6.51µM*	2.31µM*
CCOc1cc(/C=C2/SC(=Nc3ccccc3)N(Cc3cccnc3)C2=O)ccc1OCC#N	-7.5	23.1µM*	-10.0%	16.4µM*	-1.7%[9.22 µM]	u
COc1cccc(-c2ccc3c(N)c(C(=O)Nc4ccccc4C)sc3n2)c1	x	23.1µM*	u	u	x	x
SMILES	IL1B secr inh	TDP1 cell noCPT	Chronic BCR inh	TDP1 cell CPT	SW480 rerep	MCF10A rereplic
CCCCCCCCCCCCC/C=C\[C@@H](O)[C@H](CO)NC(C)=O	x	u	x	15.2%	x	x
CCOC(=O)c1ccc(CN(Cc2ccc(F)cc2)S(=O)(=O)c2cc(C(=O)Nc3cccc(C(F)(F)F)c3)ccc2F)cc1	x	23.1µM*	6.2%	13µM*	x	x
Cc1cc(SCC(=O)NCC(c2cccs2)N2CCOCC2)c(C)cc1Br (configuration not stated)	-26.2	18.4µM*	u	u	0.1%	u
O=C(NCCC1=CCCCC1)c1ccc2c(=O)n3nc(Nc4ccccc4)sc3nc2c1	x	3.66µM*	u	2.31µM*	x	x
CC(NC(=O)c1cccnc1)c1nnc2n1CCN(Cc1ccc(F)cc1F)CC2 (configuration not stated)	x	-17.6%	x	23.7%[9.04 µM]	x	x
O=C(Cn1c(=O)c(C(F)(F)F)nc2ccccc21)Nc1ccc(Br)cc1F	x	5.2%	x	-30.0%	x	x
Cn1c(N)c(C(=O)COC(=O)C2(c3ccc(Cl)cc3)CCCC2)c(=O)n(C)c1=O	19.2	11.6µM*	4.9%	14.6µM*	u	u
COc1ccc(CCNC2CCC(c3ccccc3)CC2)cc1 (configuration not stated)	u	u	-0.3%	-73.3%	-2.2%	u
Cc1cc(N=NC(=O)c2ccccc2O)c2ccccc2c1O	0.0	18.4µM*	u	16.4µM*	-12.0%	3.1%
O=C1CCCN1c1ccc(S(=O)(=O)NCc2ccc(F)cc2)cc1	45.4	u	1.6%	20.6µM*	u	15.9%
CCCOCCOC(=O)c1[nH]c2c(c1C)C(=O)CC(c1cc(OC)ccc1OC)C2 (configuration not stated)	-72.0*	5.8µM*	u	5.17µM*	3.66µM*	u
CCOC(=O)C1=CN(Cc2cccc(F)c2)S(=O)(=O)N(CC)C1c1ccc(F)c(Cl)c1 (configuration not stated)	2.4	u	u	u	12.6%[9.22 µM]	15.2%
Cn1nc(C(F)(F)F)c(-c2ccc(F)cc2)c1NC(=O)c1ccco1	21.0	-18.0%	-0.5%	-21.1%	-3.7%	-1.7%
O=S(=O)(Nc1cccc(-c2ccc(N3CCOCC3)nn2)c1)c1cc(Cl)ccc1Cl	15.8	u	-1.3%	-4.0%	-86.2%	6.3%
O=C(/C=C/c1cn(CC(O)CN2CCCCCC2)c2ccccc12)c1ccccc1 (configuration not stated)	x	23.1µM*	x	u	x	x
CCOC(=O)C1CCCN(C(=O)c2cncc(Br)c2)CC1 (configuration not stated)	0.0	-8.6%	x	-7.9%	x	x
O=C(O)c1ccc(Cl)c(NCc2cccs2)c1	3.0	-1.7%	-0.4%	-22.8%	-0.9%	u

Bioassay records from PubChem BioAssay.
